An excerpt weighted towards active compounds, which were near 2.4% of everything screened.
ULK1 primary: inhibitors of human ULK1 kinase | O75385 | AlphaScreen Atg13 phosphorylation by ULK1, luminescence | inhibition, % at 5.96 µM | 30,000 tested, 1.9% active; in the data active = inhibition above about 43%;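 also: 0% = median of compound wells and 100% = no enzyme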
ASK1 inh: inhibitors of human ASK1 kinase; 22,000 tested, 0.99% active; AID 1159602; inhibition, % at 7.44 µM; AlphaScreen MKK6 phosphorylation by ASK1, luminescence; in the data active = inhibition above about 35%;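 also: 0% = median of compound wells and 100% = no enzyme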
Starred values were filed as active, the others as inactive.

`COc1ccc(C(=O)c2oc3ccc(NC(=O)c4ccc(OC)c(OC)c4)cc3c2C)cc1` gave ULK1 primary 3.
For COc1cc(Nc2cc(-c3ccc(C(N)=O)cc3)nc(N)n2)cc(OC)c1OC the results were ULK1 primary -12 and ASK1 inh -6.
Screening CCN(CC)C(=O)C1CCCN(c2cc(C(=O)Nc3ccc(N4CCOCC4)cc3)ccn2)C1 (stereo not drawn) returned ULK1 primary 60* and ASK1 inh -36.
For CNC(=O)c1ccccc1Nc1cc(Nc2ccc(N3CCOCC3)cc2OC)ncc1Br the results were ULK1 primary 86* and ASK1 inh 0.
Cc1ccc(-c2cccc3cnc(Nc4cccc(C(=O)N5CCCC5)c4)nc23)cn1 was read as ULK1 primary 51* and ASK1 inh -4.
`Cc1cncc2cccc(NC3CCCN(C(=O)C(O)c4ccc(Cl)cc4)C3)c12` (stereo not drawn) gave ULK1 primary 13 and ASK1 inh -8.
For COc1cc(N2CCOCC2)ccc1Nc1cc(Nc2ccccn2)c(C(F)(F)F)cn1 the results were ULK1 primary 39 and ASK1 inh 25.
Cc1ccccc1C(=O)N1CCc2nc3ccccn3c(=O)c2C1 was read as ULK1 primary -1.
For c1nc2nc(Nc3ccc(N4CCOCC4)cc3)nc(NC3CC3)c2[nH]1 the results were ULK1 primary 56* and ASK1 inh -12.
For O=C(Nc1ccc2[nH]ncc2c1)C1COc2ccccc2O1 (stereo not drawn) the results were ULK1 primary 10 and ASK1 inh -16.
Screening O=C(Cc1ccc2c(c1)OCO2)Nc1cc(Nc2ccccc2-c2nn[nH]n2)c(C(F)(F)F)cn1 returned ULK1 primary -5 and ASK1 inh 18.
c1ccc(OCCNc2nc(Nc3cccnc3)nc3nc[nH]c23)cc1 was read as ULK1 primary 48* and ASK1 inh 14.
For COc1ccc(-c2nc(Nc3ccc(NC(C)=O)cc3)nc(OC)n2)cn1 the results were ULK1 primary -7 and ASK1 inh -20.
For CNS(=O)(=O)c1ccccc1Nc1cc(NC(=O)Cc2ccc(OC)cc2)ncc1C(F)(F)F the results were ULK1 primary 57* and ASK1 inh 30.
`Cn1c(Nc2nc(C(=O)Nc3ccccc3)cs2)nc2ccccc21` gave ULK1 primary -1 and ASK1 inh -3.
CNC(=O)c1ccccc1Nc1cc(Nc2ccc(N3CCS(=O)(=O)CC3)cc2OC)ncc1C#N was read as ULK1 primary 81* and ASK1 inh 5.
`Cc1cc(NC(=O)c2ccc(F)c(F)c2)n(-c2nc3c(c(=O)[nH]2)CCC3)n1` gave ULK1 primary 9.
Screening OC1CCC(Nc2nc(Nc3ccccc3)c3ncn(-c4ccccc4)c3n2)CC1 (stereo not drawn) returned ULK1 primary 3 and ASK1 inh -1.
For c1ccc(-c2ccnc(Nc3ccc(-c4ncn[nH]4)cc3)n2)cc1 the results were ULK1 primary -10 and ASK1 inh -16.
Screening COc1cccc(CNC(=O)c2c(C)nc3ccc(-c4ccnc(N)n4)cn23)c1 returned ULK1 primary 11 and ASK1 inh 5.
N[C@@H](Cc1ccc(Br)cc1)C(=O)N1CCC(c2nc(-c3ccncc3)no2)CC1 was read as ULK1 primary 72* and ASK1 inh 8.
For CNC(=O)c1ccccc1Nc1cc(Nc2ccc(C(=O)N(C)C)cn2)ncc1C(F)(F)F the results were ULK1 primary 89* and ASK1 inh -8.
CCOc1ccnc2c1c(=O)n(CC#N)c(=O)n2C was read as ULK1 primary 2.
`CCN(CC)C(=O)C1CCCN(c2ccc(-n3cc(CC(=O)NCc4ccccc4)c4ccccc43)nn2)C1` (stereo not drawn) gave ULK1 primary -9 and ASK1 inh -6.
`O=C(Nc1cc(-c2ccncc2)c[nH]c1=O)c1cccc2c1OCCO2` gave ULK1 primary -16 and ASK1 inh -2.
CC(=O)Nc1ccc(Nc2cc(C)nc(N3CCc4ccccc4C3)n2)cc1 was read as ULK1 primary -9 and ASK1 inh 8.
For O=C(NC1CC1)c1cnc(Nc2ncccn2)s1 the results were ULK1 primary 44* and ASK1 inh -2.
`c1ccc(CN2CCC(Nc3ncnc4nc(Nc5cnccn5)[nH]c34)CC2)cc1` gave ULK1 primary 12 and ASK1 inh -3.
`C1=C(c2nc3ccc(-c4ccncc4)cc3[nH]2)CCOc2ccccc21` gave ULK1 primary -31 and ASK1 inh -28.
O=C(NCCCN1CCCC1=O)c1cccc(NCCCN2CCCC2=O)c1 was read as ULK1 primary -13 and ASK1 inh 2.
For O=C(Nc1ccc(N2CCOCC2)cc1)c1csc(Nc2ncccn2)n1 the results were ULK1 primary 53* and ASK1 inh -19.
CC(=O)Nc1ccc(Nc2nc(-c3ccc(C(N)=O)cc3)nc3c2ncn3-c2ccsc2)cc1 was read as ULK1 primary -17 and ASK1 inh 17.
Screening Cc1ncn(-c2ccc(Nc3ncc(Br)c(-c4cnn(C)c4)n3)cc2)n1 returned ULK1 primary 85* and ASK1 inh -68.
For CC(C)n1cnc2c(N)nc(Nc3nc4ccccc4n3C)nc21 the results were ULK1 primary -5 and ASK1 inh -10.
O=C(Nc1ccc(-c2cn[nH]c2)cc1)C1COc2ccccc2O1 (stereo not drawn) was read as ULK1 primary -2 and ASK1 inh 12.
`COc1ccc2c(c1)CC(C(=O)Nc1ccc(-c3cn[nH]c3)cc1OCCC(C)C)CO2` (stereo not drawn) gave ULK1 primary 9 and ASK1 inh 31.
For Cc1nn(C)c(C)c1-c1cc(Nc2ccccc2)nc(N)n1 the results were ULK1 primary 3 and ASK1 inh -10.
Cc1cc(C)cc(Cn2cc(-c3ccco3)ccc2=O)c1 was read as ULK1 primary 34.
CNC(=O)c1ccccc1Nc1cc(NC(=O)Cc2ccccc2F)ncc1C(F)(F)F was read as ULK1 primary 53* and ASK1 inh 12.
For Oc1cc(O)c2c(c1)O[C@H](c1ccc(O)c(O)c1)[C@@H](O)C2 the results were ULK1 primary 53*.
For Cc1cc(N(C)C)nc(Nc2ccc(NC(=O)c3cccc(F)c3)cc2)n1 the results were ULK1 primary -13.
COc1cc(Nc2nc(Nc3ncccn3)ncc2C)cc(OC)c1OC was read as ULK1 primary 29 and ASK1 inh -5.
Screening Oc1ccc(CCNc2nc(Nc3ccncc3)nc3nc[nH]c23)cc1 returned ULK1 primary 51* and ASK1 inh -71.
For Cc1cnc(Nc2ccc3ncccc3c2)nc1Nc1ccc2c(c1)OCO2 the results were ULK1 primary -11 and ASK1 inh -29.
`CS(=O)(=O)Nc1ccc(-c2ccnc(Nc3ccc(N4CCOC4=O)cc3)n2)cc1` gave ULK1 primary 70* and ASK1 inh -3.
Screening COc1ccc2c(c1)C[C@H](C(=O)Nc1ccc(-c3cn[nH]c3)cc1O[C@H]1CCN(C)C1)CO2 returned ULK1 primary 9 and ASK1 inh -4.
O=C(Cc1cn(-c2ccc(NCCCN3CCCC3=O)nn2)c2ccccc12)Nc1ccccc1 was read as ULK1 primary 2 and ASK1 inh -3.

Compound activity (PubChem)
